Measured values reported in the supplement of paper PMC11732987, “Enantioselective OTUD7B fragment discovery through chemoproteomics screening and high-throughput optimisation” (Communications Chemistry, 2025).

How the values were obtained:
Assay in all cases: log2 ratio of Biotin-Ahx-Ub-VS probe labelling (fragment/DMSO); higher = less target engagement (more negative = stronger competition), active = hit call of the paper (q ≤ 0.05, log2 ratio ≤ -1)
Conditions in all cases: compound concentration: 200 uM; treatment time: 3 h
[1] = molecular target: T1, USP19 (UniProt O94966)
T1 sequence (whole entry): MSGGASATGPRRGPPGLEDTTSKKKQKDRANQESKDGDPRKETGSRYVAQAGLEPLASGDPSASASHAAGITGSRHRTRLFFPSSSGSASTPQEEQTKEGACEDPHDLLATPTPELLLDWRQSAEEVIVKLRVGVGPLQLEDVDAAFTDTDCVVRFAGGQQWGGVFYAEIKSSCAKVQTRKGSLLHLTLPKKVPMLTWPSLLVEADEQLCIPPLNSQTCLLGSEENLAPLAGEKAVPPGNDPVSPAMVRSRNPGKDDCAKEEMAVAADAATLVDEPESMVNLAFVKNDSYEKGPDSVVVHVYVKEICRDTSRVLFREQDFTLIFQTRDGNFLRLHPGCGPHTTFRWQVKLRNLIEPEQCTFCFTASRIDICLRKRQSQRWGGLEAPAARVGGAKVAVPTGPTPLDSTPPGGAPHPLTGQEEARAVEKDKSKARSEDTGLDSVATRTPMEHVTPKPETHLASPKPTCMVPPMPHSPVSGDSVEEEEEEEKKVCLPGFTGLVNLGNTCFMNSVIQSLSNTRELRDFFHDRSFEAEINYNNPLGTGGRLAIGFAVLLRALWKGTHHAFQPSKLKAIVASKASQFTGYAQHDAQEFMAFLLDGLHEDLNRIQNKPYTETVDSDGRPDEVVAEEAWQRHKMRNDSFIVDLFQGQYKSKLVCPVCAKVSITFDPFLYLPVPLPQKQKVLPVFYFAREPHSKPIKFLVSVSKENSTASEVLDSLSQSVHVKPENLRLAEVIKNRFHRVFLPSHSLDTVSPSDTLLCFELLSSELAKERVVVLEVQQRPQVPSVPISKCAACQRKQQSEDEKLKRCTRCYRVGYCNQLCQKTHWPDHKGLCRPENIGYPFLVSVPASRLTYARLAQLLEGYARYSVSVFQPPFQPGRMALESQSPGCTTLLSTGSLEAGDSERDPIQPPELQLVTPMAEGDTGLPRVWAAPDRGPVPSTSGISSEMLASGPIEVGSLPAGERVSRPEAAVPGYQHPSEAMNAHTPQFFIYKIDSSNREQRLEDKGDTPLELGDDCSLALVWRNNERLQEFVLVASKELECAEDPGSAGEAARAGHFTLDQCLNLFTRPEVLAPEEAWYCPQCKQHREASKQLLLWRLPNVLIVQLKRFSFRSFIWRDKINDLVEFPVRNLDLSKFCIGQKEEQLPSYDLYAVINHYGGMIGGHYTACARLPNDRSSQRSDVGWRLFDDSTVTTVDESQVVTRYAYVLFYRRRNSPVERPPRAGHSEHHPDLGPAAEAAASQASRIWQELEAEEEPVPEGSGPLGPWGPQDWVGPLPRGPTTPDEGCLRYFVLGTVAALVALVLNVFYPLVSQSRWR
Method in brief: (§1)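 HEK293T lysate in Tris/CHAPS/IGEPAL buffer with protease inhibitors (495 µg per sample) was given fragment at 200 µM or vehicle for 3 h, in triplicate. It then received Biotin-Ahx-Ub-VS at 0.5 µM final for 1 h. Labelled DUBs were NeutrAvidin-enriched, digested with LysC and trypsin, and run by diaPASEF LC-MS/MS. Values are average log2 fragment/vehicle ratios by unpaired t-test on global-median-normalised Spectronaut quantities of proteins with ≥2 unique peptides.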

[2] = molecular target: T2, USP22 (UniProt Q9UPT9)
T2 sequence (whole entry): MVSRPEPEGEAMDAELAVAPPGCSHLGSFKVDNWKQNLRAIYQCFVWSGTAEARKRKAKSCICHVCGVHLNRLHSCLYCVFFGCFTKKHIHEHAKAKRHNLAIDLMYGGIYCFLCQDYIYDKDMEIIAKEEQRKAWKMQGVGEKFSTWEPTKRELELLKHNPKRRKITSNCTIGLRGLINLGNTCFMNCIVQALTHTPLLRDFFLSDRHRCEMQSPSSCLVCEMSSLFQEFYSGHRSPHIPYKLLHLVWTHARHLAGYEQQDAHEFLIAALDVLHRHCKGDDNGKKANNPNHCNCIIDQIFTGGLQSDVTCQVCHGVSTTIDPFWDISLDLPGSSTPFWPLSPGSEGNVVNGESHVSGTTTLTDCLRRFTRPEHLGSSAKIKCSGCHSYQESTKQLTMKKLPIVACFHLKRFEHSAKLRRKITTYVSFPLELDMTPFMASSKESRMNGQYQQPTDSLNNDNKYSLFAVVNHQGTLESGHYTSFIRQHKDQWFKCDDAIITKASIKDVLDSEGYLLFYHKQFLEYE
Method in brief: as §1

[3] = molecular target: USP24 (UniProt Q9UPU5)
Method in brief: as §1

[4] = molecular target: T3, USP25 (UniProt Q9UHP3)
T3 sequence (whole entry): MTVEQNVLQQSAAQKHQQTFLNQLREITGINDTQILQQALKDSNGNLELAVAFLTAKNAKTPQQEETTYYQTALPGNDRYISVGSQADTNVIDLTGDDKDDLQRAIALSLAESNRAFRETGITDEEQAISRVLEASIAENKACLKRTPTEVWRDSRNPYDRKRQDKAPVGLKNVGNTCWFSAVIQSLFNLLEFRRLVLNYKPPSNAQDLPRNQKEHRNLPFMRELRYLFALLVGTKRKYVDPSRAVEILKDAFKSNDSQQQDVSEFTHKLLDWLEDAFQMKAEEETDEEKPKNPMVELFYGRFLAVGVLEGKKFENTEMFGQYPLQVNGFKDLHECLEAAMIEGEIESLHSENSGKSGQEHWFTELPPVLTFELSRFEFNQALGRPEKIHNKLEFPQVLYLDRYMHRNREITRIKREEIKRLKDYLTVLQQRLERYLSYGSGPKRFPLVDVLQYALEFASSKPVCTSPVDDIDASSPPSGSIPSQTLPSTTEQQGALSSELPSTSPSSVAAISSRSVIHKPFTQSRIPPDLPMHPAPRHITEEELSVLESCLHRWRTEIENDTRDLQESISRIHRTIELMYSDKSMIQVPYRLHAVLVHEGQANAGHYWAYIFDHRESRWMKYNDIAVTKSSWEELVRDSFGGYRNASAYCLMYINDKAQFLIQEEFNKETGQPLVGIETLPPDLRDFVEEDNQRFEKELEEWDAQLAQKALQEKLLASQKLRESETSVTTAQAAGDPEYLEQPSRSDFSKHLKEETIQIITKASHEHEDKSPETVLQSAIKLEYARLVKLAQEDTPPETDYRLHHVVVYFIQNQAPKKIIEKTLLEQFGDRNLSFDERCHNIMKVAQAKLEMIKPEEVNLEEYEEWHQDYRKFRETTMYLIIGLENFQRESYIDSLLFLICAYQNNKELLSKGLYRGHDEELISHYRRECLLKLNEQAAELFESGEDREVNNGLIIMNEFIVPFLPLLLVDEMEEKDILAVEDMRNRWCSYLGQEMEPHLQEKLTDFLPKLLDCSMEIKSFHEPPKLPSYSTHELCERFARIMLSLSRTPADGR
Method in brief: as §1

[5] = molecular target: T4, USP28 (UniProt Q96RU2)
T4 sequence (whole entry): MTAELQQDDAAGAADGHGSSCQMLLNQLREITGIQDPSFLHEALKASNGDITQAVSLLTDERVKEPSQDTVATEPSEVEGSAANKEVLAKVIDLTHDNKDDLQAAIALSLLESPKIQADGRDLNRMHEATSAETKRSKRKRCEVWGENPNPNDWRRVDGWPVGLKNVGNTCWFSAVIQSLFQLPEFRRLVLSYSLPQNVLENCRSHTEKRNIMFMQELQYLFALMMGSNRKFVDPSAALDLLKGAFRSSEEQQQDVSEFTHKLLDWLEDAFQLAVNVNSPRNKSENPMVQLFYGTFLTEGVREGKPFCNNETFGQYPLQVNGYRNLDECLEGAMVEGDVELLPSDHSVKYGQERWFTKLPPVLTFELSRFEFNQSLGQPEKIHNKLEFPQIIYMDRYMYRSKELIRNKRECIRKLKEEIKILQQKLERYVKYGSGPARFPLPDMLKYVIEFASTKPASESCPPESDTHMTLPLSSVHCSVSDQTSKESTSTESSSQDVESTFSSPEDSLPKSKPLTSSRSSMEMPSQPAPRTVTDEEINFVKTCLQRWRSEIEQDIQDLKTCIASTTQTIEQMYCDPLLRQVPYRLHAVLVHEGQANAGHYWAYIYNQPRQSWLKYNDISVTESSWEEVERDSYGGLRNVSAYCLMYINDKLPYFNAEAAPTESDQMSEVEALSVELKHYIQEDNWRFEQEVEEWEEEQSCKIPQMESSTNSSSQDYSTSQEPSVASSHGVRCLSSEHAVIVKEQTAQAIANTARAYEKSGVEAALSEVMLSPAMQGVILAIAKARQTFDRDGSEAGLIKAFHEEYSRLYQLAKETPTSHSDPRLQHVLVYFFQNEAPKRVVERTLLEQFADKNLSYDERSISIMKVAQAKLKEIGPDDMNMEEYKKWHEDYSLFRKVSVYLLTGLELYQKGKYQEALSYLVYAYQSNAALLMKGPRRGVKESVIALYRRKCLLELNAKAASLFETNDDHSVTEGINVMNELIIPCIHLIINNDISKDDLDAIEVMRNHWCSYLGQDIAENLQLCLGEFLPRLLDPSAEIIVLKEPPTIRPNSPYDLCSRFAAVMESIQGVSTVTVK
Method in brief: as §1

Measured: log2 ratio of Biotin-Ahx-Ub-VS probe labelling

Sequence of USP24 (Q9UPU5 whole entry): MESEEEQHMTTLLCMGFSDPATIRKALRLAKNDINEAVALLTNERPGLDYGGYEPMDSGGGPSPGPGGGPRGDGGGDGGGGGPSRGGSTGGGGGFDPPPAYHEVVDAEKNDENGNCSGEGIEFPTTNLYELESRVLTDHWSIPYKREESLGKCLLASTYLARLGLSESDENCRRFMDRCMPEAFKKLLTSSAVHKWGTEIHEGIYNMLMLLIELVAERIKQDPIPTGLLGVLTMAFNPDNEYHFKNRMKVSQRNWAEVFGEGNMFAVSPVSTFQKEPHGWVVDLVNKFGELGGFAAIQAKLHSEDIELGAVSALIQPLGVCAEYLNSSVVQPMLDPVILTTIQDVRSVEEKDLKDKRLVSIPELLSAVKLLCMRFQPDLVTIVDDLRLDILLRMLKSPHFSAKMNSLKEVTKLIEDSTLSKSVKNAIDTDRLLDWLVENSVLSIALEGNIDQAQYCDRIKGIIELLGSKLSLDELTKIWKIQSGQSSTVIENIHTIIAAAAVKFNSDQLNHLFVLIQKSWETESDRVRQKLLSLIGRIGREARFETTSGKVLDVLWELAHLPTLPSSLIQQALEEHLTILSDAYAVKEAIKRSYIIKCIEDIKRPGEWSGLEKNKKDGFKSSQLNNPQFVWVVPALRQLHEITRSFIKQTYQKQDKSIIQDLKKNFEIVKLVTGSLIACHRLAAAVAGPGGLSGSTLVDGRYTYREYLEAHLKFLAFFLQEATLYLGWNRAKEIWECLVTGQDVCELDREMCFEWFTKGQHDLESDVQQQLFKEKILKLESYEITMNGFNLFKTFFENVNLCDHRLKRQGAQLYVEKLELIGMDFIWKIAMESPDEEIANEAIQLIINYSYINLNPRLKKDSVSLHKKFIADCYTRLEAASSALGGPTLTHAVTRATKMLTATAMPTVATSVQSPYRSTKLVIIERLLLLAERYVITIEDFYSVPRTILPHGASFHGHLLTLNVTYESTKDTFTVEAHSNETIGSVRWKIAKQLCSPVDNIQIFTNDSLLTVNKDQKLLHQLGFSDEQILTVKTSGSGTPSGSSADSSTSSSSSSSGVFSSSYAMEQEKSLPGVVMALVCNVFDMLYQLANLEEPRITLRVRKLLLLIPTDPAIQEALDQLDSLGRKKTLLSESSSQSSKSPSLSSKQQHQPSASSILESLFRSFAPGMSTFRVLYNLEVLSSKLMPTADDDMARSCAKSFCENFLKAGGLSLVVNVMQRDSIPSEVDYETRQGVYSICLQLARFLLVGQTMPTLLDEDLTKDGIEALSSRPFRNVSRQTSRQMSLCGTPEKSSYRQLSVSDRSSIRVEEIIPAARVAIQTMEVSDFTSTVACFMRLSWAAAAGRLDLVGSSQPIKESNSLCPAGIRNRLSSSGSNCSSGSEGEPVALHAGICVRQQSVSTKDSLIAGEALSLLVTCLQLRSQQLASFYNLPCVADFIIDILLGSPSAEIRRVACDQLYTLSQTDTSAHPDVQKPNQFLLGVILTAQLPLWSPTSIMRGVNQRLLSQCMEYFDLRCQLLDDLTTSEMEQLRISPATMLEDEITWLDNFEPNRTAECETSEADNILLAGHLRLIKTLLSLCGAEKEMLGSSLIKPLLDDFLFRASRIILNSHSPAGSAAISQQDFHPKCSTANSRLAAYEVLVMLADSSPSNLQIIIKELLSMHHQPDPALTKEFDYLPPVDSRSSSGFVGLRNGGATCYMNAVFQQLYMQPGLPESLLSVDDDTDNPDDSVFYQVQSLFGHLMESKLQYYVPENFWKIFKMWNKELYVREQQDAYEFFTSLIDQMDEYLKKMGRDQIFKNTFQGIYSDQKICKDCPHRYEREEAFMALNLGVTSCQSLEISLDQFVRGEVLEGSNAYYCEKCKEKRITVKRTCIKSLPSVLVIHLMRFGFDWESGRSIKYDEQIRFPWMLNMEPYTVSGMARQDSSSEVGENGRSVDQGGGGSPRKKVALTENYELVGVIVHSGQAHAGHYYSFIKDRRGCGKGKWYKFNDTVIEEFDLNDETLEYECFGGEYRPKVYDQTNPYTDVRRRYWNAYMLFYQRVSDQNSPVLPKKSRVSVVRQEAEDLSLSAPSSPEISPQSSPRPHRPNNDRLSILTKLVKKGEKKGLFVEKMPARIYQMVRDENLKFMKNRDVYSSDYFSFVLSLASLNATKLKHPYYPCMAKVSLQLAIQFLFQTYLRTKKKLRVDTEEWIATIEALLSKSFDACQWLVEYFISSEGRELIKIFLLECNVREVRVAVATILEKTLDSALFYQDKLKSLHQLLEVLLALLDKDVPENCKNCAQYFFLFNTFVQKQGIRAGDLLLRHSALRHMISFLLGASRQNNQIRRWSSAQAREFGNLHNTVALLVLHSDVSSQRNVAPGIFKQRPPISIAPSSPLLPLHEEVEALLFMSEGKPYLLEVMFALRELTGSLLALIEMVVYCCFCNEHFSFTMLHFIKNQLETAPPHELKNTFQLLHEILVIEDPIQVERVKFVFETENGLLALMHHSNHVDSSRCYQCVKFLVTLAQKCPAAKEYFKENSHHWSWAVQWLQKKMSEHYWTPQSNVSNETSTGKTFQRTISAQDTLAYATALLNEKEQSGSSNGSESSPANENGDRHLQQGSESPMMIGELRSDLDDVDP

O=C(CCl)Nc1cccc2ncccc12
inactive: [1] -0.114 | [2] 0.19 | [3] -0.136 | [4] -0.527 | [5] -0.917
